The source made the active and inactive calls.
How the values were obtained:
[1] = tested on: Plasmodium falciparum Sir2 (PF13_0152, Sir2A); assay: Plasmodium falciparum Sir2A binding compounds – biochemical, small-molecule microarray, 635 nm fluorescence, primary screen (AID 1098); details: fluorescence 635 nm, higher = more signal;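 further: score merges spot fluorescence intensity with its signal-to-noise ratio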
[2] = probe aDKK1 binding to arrayed compounds – biochemical, biotinylated probe, 635/667 nm fluorescence, primary screen (AID 1099); details: small-molecule microarray, higher = more signal;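 further: score merges 667nm spot fluorescence with signal to noise across triplicate slides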
[3] = probe aCHRDL2 binding to arrayed compounds – biochemical, biotinylated probe, 635/667 nm fluorescence, primary screen (AID 1100); details: small-molecule microarray, higher = more signal
[4] = change in splice reporter luminescence, either direction, cell-based, HEK293, spliceosome inhibition project, primary screen (AID 1101); details: HEK293 splicing luciferase reporter, 24 h, higher = more signal, called active from +8 up or from −8 down;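 further: HEK293 cells carrying a splicing-competent luciferase reporter gene; test concentration not given here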
[5] = molecular target: Fibroblast growth factor 10 (Homo sapiens) (UniProt O15520); assay: compounds binding fibroblast growth factor 10 – biochemical, small-molecule microarray, 635 nm fluorescence, primary screen (AID 1102); details: FGF10 binding, fluorescence 635 nm, higher = more signal
Fibroblast growth factor 10 (Homo sapiens), sequence (O15520 whole entry, looked up): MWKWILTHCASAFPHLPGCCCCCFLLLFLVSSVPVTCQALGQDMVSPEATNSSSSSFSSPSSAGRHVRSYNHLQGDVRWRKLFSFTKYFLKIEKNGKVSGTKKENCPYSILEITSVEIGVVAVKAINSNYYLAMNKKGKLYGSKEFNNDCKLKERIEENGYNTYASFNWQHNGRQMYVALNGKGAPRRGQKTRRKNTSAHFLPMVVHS

[6] = tested on: glycogen synthase kinase-3 (GSK3A per assay name; protocol says GSK3B); assay: compounds binding glycogen synthase kinase-3 – biochemical, small-molecule microarray, 635 nm fluorescence, GSK3A, primary screen (AID 1103); details: fluorescence 635 nm, higher = more signal; further: the record names both GSK3A and GSK3B
[7] = molecular target: Epidermal growth factor receptor (Homo sapiens) (UniProt P00533); assay: compounds binding epidermal growth factor receptor – biochemical, small-molecule microarray, 635 nm fluorescence, primary screen (AID 1104); details: EGFR binding, higher = more signal;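 further: score merges 667 nm emission intensity with spot signal to noise over triplicate slides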
Epidermal growth factor receptor (Homo sapiens), sequence (P00533 whole entry, looked up): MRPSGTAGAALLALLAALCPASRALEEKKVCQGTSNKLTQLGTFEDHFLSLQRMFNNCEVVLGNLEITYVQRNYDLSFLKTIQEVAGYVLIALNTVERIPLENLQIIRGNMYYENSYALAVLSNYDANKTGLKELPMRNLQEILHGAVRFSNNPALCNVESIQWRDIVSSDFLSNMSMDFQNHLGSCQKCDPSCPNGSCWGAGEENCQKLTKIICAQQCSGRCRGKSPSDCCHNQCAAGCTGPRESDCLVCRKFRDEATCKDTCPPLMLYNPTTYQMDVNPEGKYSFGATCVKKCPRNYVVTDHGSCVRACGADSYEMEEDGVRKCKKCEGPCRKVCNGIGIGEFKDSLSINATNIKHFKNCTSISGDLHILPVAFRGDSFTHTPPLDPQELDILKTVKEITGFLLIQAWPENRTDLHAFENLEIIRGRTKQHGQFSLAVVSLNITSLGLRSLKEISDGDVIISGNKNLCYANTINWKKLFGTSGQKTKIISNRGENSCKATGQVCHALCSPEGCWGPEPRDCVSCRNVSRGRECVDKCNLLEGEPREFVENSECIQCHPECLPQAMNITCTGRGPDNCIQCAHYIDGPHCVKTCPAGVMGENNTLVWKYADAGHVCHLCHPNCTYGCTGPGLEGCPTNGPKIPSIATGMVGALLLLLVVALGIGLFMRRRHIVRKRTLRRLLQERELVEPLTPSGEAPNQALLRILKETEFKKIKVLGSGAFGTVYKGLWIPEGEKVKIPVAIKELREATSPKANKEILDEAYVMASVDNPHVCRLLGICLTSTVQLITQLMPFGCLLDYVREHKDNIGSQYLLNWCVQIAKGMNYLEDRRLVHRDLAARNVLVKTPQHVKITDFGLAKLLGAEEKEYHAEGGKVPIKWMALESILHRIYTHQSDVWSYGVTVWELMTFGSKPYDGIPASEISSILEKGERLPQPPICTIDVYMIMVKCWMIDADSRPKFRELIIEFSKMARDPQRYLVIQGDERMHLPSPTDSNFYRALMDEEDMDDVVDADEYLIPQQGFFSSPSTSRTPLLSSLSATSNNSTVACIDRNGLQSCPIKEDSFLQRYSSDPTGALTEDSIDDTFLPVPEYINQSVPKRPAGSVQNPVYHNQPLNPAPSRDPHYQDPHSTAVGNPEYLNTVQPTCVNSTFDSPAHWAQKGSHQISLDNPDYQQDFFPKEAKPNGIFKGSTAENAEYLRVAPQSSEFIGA

[8] = molecular target: Follistatin-related protein 3 (Homo sapiens) (UniProt O95633); assay: compounds binding follistatin-related protein 3 – biochemical, small-molecule microarray, 635 nm fluorescence, primary screen (AID 1105); details: FSTL3 binding, higher = more signal;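 further: score merges emission near 667 nm and signal to noise per printed spot across three slides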
Follistatin-related protein 3 (Homo sapiens), sequence (O95633 whole entry, looked up): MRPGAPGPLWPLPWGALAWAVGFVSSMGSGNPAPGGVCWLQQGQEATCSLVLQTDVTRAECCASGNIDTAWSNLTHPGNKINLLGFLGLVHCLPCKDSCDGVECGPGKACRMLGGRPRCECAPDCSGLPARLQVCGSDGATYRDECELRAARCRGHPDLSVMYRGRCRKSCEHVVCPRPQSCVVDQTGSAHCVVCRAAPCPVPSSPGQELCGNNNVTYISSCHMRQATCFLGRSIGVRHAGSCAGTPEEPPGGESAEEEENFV

[9] = molecular target: Dickkopf-related protein 1 (Homo sapiens) (UniProt O94907); assay: small molecules binding DKK1 protein – biochemical, small-molecule microarray, 635 nm fluorescence scan, primary screen (AID 1106); details: higher = more signal;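 further: score merges emission near 667 nm with signal to noise over three replicate slides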
Dickkopf-related protein 1 (Homo sapiens), sequence (O94907 whole entry, looked up): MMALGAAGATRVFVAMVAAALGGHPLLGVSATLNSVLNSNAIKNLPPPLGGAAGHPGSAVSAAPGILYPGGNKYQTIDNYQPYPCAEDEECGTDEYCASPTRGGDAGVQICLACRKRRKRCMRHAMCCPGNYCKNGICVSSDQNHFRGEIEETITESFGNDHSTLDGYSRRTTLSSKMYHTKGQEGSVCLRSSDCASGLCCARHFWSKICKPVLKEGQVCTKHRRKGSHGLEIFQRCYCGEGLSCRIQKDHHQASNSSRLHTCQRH

[10] = tested on: Inhibin beta A chain (activin A); assay: small molecules binding activin A – biochemical, small-molecule microarray, 635 nm fluorescence scan, primary screen (AID 1107); details: INHBA, higher = more signal;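 further: mouse activin A protein probed at 4.33 µg/mL on printed slides; score merges bound-protein fluorescence near 667 nm with spot signal-to-noise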
[11] = tested on: Human papillomavirus type 1a protein E7 (residues 44-93); assay: small molecules binding HPV E7 44-93 – biochemical, small-molecule microarray, residues 44-93, 635 nm fluorescence, primary screen (AID 1108); details: fluorescence 635 nm, higher = more signal;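 further: E7 fragment applied at 1 µg/mL in TBST for 1 h at 4 C; score combines spot fluorescence with its signal to noise ratio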
[12] = hepatitis C replication reporter changes, two-sided – Huh7 cells, luciferase reporter, HCV replication inhibitor project, primary screen (AID 1109); details: Huh7 HCV replicon luciferase reporter, 48 h; higher = more signal;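 further: huh7 hepatoma cells harbouring a luciferase neomycin HCV replicon reporter; luciferase luminescence as measure of HCV replicon replication; test concentration not given here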
[13] = molecular target: Left-right determination factor 2 (Homo sapiens) (UniProt O00292); assay: small molecules binding LEFTY2 protein – biochemical, small-molecule microarray, 635 nm fluorescence scan, primary screen (AID 1110); details: higher = more signal
Left-right determination factor 2 (Homo sapiens), sequence (O00292 whole entry, looked up): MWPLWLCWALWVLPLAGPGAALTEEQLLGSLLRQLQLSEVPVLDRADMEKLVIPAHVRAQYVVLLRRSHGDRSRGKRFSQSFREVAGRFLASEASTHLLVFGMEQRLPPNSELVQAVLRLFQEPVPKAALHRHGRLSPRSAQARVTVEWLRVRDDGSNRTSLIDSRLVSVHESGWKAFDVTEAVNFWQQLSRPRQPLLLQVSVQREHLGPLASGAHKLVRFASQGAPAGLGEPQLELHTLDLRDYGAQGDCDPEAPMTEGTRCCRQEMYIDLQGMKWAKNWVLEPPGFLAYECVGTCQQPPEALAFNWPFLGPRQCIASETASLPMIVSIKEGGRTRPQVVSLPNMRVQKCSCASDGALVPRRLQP

[14] = molecular target: Calmodulin-1 (Homo sapiens) (UniProt P0DP23); assay: small molecules binding calmodulin-1 with EGTA – biochemical, small-molecule microarray, Cy5-labelled CALM1, profiling panel (AID 1111); details: Cy5-CALM1 binding fluorescence, higher = more signal;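 further: labelled calmodulin applied in Tris saline Tween buffer holding calcium plus EGTA and DTT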
[15] = molecular target: Calmodulin-1 (Homo sapiens) (UniProt P0DP23); assay: small molecules binding Ca-loaded calmodulin-1 – biochemical, small-molecule microarray, Cy5-labelled CALM1, plus calcium, artefact control for SMM control-protein annotation, profiling panel (AID 1112); details: Cy5-CALM1 binding fluorescence, higher = more signal;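 further: score merges spot fluorescence with signal to noise from triplicate slides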
[16] = probe aWnt5a binding to arrayed compounds – biochemical, biotinylated probe, 635/667 nm fluorescence, primary screen (AID 1113); details: small-molecule microarray, higher = more signal;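 further: score merges 667 nm fluorescence intensity with signal-to-noise per printed feature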
[17] = probe aShh binding to arrayed compounds – biochemical, biotinylated probe, 635/667 nm fluorescence, primary screen (AID 1114); details: small-molecule microarray, higher = more signal;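 further: probe is biotin-labelled aShh protein from a stem cell growth factor screen; measures binding of labelled protein to compounds printed on the slide; score merges feature fluorescence at 667 nm with signal-to-noise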
[18] = probe aNog binding to arrayed compounds – biochemical, biotinylated probe, 635/667 nm fluorescence, primary screen (AID 1115); details: small-molecule microarray, higher = more signal;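 further: probe is biotinylated aNog protein used at 0.15 µg/mL for 1 h at 4 C; z-score combines 667 nm fluorescence of each spot with its signal to noise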
[19] = molecular target: Torsin-1A-interacting protein 1 (Homo sapiens) (UniProt Q5JTV8); assay: compound microarray binding of lysate hLAP1 – cell lysate, small-molecule microarray, COS7 lysate, 635/667 nm fluorescence, primary screen (AID 1116); details: 635 nm fluorescence, higher = more signal
Torsin-1A-interacting protein 1 (Homo sapiens), sequence (Q5JTV8 whole entry, looked up): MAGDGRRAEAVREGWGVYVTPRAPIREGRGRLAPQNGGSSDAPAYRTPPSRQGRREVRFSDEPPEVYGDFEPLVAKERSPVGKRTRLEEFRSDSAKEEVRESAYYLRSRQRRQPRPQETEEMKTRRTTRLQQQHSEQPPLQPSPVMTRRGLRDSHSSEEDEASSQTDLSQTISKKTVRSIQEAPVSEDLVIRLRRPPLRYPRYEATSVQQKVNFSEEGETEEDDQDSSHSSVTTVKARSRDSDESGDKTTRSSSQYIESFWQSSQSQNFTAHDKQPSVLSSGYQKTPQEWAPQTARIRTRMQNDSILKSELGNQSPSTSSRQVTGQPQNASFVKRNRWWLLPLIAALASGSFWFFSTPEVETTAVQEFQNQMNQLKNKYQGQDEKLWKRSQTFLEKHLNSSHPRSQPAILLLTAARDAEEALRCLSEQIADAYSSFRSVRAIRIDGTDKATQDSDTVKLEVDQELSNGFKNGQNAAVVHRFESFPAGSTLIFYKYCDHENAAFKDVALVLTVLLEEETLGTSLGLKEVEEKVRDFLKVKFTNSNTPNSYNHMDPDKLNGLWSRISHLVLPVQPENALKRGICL

[20] = molecular target: Alpha-bungarotoxin (Bungarus multicinctus) (UniProt P60615); assay: compounds binding labelled alpha-BTX control protein – biochemical, small-molecule microarray, Alexa647 label, 635/667 nm fluorescence, artefact control for SMM control protein annotation, profiling panel (AID 1117); details: alpha-BTX-A647 binding fluorescence, higher = more signal
Alpha-bungarotoxin (Bungarus multicinctus), sequence (P60615 whole entry, looked up): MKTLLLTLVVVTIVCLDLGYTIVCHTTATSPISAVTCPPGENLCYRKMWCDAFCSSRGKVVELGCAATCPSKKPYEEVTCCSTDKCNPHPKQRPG

| SMILES | composite z-score [1] | composite z-score [2] | composite z-score [3] | z-score [4] | composite z-score [5] | composite z-score [6] | composite z-score [7] | composite z-score [8] | composite z-score [9] | composite z-score [10] | composite z-score [11] | z-score [12] | composite z-score [13] | composite z-score [14] | composite z-score [15] | composite z-score [16] | composite z-score [17] | composite z-score [18] | composite z-score [19] | composite z-score [20] |
| --- | --- | --- | --- | --- | --- | --- | --- | --- | --- | --- | --- | --- | --- | --- | --- | --- | --- | --- | --- | --- |
| C=CC[C@@]12N=C(c3ccc(OCCCO)cc3)O[C@@H]1c1ccccc1N(C)C2=O | 1.13 | 0.178 | 0.899 | -0.933 (inactive) | 1.38 | 1.32 | 0.166 | 0.964 | 0.498 | 1.1 | 1.16 | -1.56 | 0.0838 | 0.422 | -0.206 | 0.14 | 0.547 | -0.621 | -0.0062 | 1.21 |
| COc1ccc([Si](C)(C)[C@H]2[C@H](CC(=O)N3Cc4ccccc4C[C@H]3CO)O[C@@]3(C(=O)N(Cc4cccc(N5CCC5=O)c4)c4ccccc43)[C@@H]2C)cc1 | 1.31 | -0.293 | -0.325 | -0.205 (inactive) | 1.05 | 0.716 | 1.19 | 1.42 | 1.26 | 0.962 | 1.37 | -3.58 | 0.903 | -0.293 | -1.02 | -0.0425 | 0.2 | 0.0308 | 0.626 | -0.0509 |
| O=C(NCCO)C1=C[C@H](Oc2ccccc2I)[C@@H](O)[C@H](N(Cc2ccco2)C(=O)Cc2ccccc2)C1 | -0.012 | -0.223 | -0.453 | -0.0906 (inactive) | 0.556 | 0.349 | 0.508 | 0.468 | 0.431 | 0.497 | -0.0509 | 0.807 | 0.51 | -0.0916 | -0.671 | 0.0057 | -0.209 | 0.0129 | 0.591 | -0.0333 |
| CC1CC/C=C\[C@H]2OC34C=CCN(C(C)(C)C)C(=O)[C@H]3N(C(C)CO)C(=O)[C@@H]4C2C(=O)O1 (stereo not given in full) | -1.24 | -0.366 | -0.266 | 1.11 (inactive) | -0.443 | -0.948 | -0.698 | -0.268 | -0.007 | 1.28 | -0.864 | -1.4 | -0.442 | -1.19 | -1.23 | -0.124 | -0.0011 | -0.219 | -0.23 | -0.942 |
| CCCC[C@@H]1C[C@H]1[C@@H](NC(=O)c1cccs1)c1ccc(-c2ccccc2)cc1 | -0.0357 | -0.0102 | 0.69 | -1.23 (inactive) | 0.655 | -0.595 | -0.0136 | 0.369 | -0.116 | 1.3 | 0.495 | -2.05 | -0.0554 | 0.362 | 0.295 | -0.0704 | -0.138 | 0.103 | 0.254 | -0.474 |
| C=CCN1C(=O)[C@@]2(Cc3ccccc31)N=C(c1ccc(OCCCO)cc1)O[C@H]2c1ccccc1 | 1.16 | 1.01 | 0.935 | -1.52 (inactive) | 0.583 | 1.32 | 0.435 | 0.983 | 0.776 | 1.13 | 0.896 | -2.11 | 0.308 | 0.355 | -0.231 | 0.0458 | 0.308 | 0.89 | 0.895 | 0.306 |
| CCCCCN1CC=CC23O[C@@H]4C=CCCOC(=O)C4[C@H]2C(=O)N(CCCCCO)[C@@H]3C1=O (stereo not given in full) | -0.158 | -0.287 | 0.249 | -0.978 (inactive) | -0.8 | -0.299 | -1.16 | -1.15 | -0.503 | 0.516 | -0.168 | -0.605 | -0.368 | -0.339 | -0.578 | -0.096 | -0.243 | -0.178 | 0.884 | -0.99 |
| CN(C)CCCCCCNC(=O)[C@H]1C[C@H]2C(=O)N3CCC[C@H]3C(=O)N2[C@H]1c1ccc(O)cc1 | 1.42 | 0.11 | 0.0341 | -0.8 (inactive) | 1.28 | 1.35 | 1.6 | 1.44 | 1.25 | 1.08 | 1.12 | 1.42 | 1.44 | -1.17 | -2.33 | -0.0598 | 0.178 | 0.0459 | 1.29 | 0.73 |
| COCCOC(=O)N1C(=O)[C@@]2(c3cc(C#Cc4ccc(OC)cc4)ccc31)[C@H](c1ccc(O)cc1)N1[C@H](c3ccccc3)[C@H](c3ccccc3)OC(=O)[C@H]1[C@@H]2C(=O)N1CCc2cc(OC)c(OC)cc2C1 | 0.888 | 0.267 | -0.0098 | -1.34 (inactive) | 0.636 | 1.2 | 0.386 | 0.914 | 0.75 | -0.0186 | 1.32 | -0.296 | 0.471 | 1.74 | 0.141 | 0.0017 | -0.301 | 0.27 | 0.796 | 0.317 |
| C=CCC(OC(C)=O)[C@@H]1[C@@H](N(Cc2ccc(-c3cccc(C(F)(F)F)c3)o2)C(=O)c2ccc(C)cc2)c2cc(OCCCO)ccc2N1C(=O)Cc1ccc2ccccc2c1 (stereo not given in full) | -0.291 | -0.183 | 0.314 | -0.337 (inactive) | -0.0662 | -1.46 | -0.206 | -0.458 | -0.214 | 1.14 | -0.312 | 0.237 | -0.628 | -0.424 | -0.352 | -0.0704 | -0.237 | -0.122 | -0.127 | 0.236 |
| COCCOC(=O)N1C(=O)[C@@]2(c3cc(C#CC4(O)CCCCCC4)ccc31)[C@H](c1ccc(OCCO)cc1)N1[C@H](c3ccccc3)[C@H](c3ccccc3)OC(=O)[C@H]1[C@@H]2C(=O)N1CCN(c2ncccn2)CC1 | 1 | -0.165 | 0.107 | -0.201 (inactive) | 1.11 | 1.28 | 0.334 | 1.06 | 0.48 | 0.0414 | 1.43 | -1.77 | 0.419 | 0.795 | 0.124 | 0.0044 | -0.147 | 0.106 | 0.667 | 1.19 |
